Results taken from PubChem BioAssay (NCATS).
Results filed as inconclusive are left out. A call without a number means that no potency is given here. Calls of active or inactive are those of the source. Calls come from the whole dose curve; as a rule, active = well fitted curve in the direction sought with a large enough effect; inconclusive = small, poorly fitted or top-dose-only effect, or another doubt; inactive = no such curve, though single readings can be large; an effect the other way counts as inactive or inconclusive.

Tests used:
[1] = biological target: ATP-dependent 6-phosphofructokinase (Trypanosoma brucei brucei) (UniProt O15648); experiment: qHTS Assay to Find Inhibitors of T. brucei phosphofructokinase: hit validation (AID 492961);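 note: luminescence reports ADP formed as PFK phosphorylates fructose-6-phosphate with ATP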; settings: T. brucei PFK, ADP-Glo luminescence; series mostly up to 51.4 µM
Method in brief: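 In this biochemical qHTS validation, titrated compounds were tested against 1.25 nM PFK with 0.1 mM ATP and 0.5 mM F6P. Percent activity came from controls lacking or containing enzyme.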

[2] = biological target: M-phase phosphoprotein 8 (Homo sapiens) (UniProt Q99549); experiment: qHTS Validation Assay for Inhibitors for MPP8 Chromodomain Interactions with Methylated Histone Tails (AID 488949); settings: AlphaScreen MPP8 binding to H3K9me3 peptide; series mostly up to 57.1 µM; note: top concentration of the series differs between compounds; nearly all actives have a fitted effect of over 55% in size
Method in brief: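 MPP8 (50 nM) was pre-bound to 50 nM biotinylated H3(1-18)K9me3 peptide in PBS pH 7.4 with 0.01% Tween-20. Compounds were then added for 30 min at room temperature, and complex disruption was read by AlphaScreen with streptavidin donor and nickel-chelate acceptor beads.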

[3] = biological target: Chromobox protein homolog 1 (Homo sapiens) (UniProt P83916); experiment: qHTS Validation Assay for Inhibitors of HP1-beta Chromodomain Interactions with Methylated Histone Tails (AID 488953); settings: HP1-beta chromodomain / methylated histone peptide binding assay; series mostly up to 114 µM;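 note: loss of AlphaScreen luminescence from HP1-beta binding biotinylated H3K9me3 peptide; nearly all actives have a fitted effect of over 50% in size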
Method in brief: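 HP1-beta (50 nM) was preincubated 30 min at room temperature with biotinylated H3(1-18)K9me3 peptide (50 nM) in PBS pH 7.4, 0.01% Tween-20, then with compounds 30 min. AlphaScreen signal was read after streptavidin donor/nickel chelate acceptor beads (10 ug/mL final).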

[4] = biological target: Methanococcus maripaludis chaperonin (MmCpn) (UniProt Q6LX38); experiment: High-Throughput Screening for Modulators of Cytosolic Chaperonin Activity: MmCpn Primary Screen (AID 488978); settings: Purified MmCpn ATPase activity, ADP HTRF detection, 10 min; series mostly up to 76.9 µM;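 note: 50 nM MmCpn enzyme hydrolysing 30 µM ATP at 37 °C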
Method in brief: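 MmCpn at 50 nM final was preincubated 5 min at RT with compound. ATP was then added at 30 uM final for 10 min at 37 C. ADP formed was detected by Transcreener HTRF (665/590 nm).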

[5] = biological target: D(1A) dopamine receptor (Homo sapiens) (UniProt P21728); experiment: HTS Assay for Allosteric Agonists of the Human D1 Dopamine Receptor: Primary Screen for Agonists (AID 488981); settings: Inducible HEK293 T-REx D1 cells, calcium-flux fluorescence, 180 s kinetic; series mostly up to 41.8 µM
Method in brief: (§1)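 Calcium flux in an inducible, force-coupled HEK293 Trex D1 line (overnight at 30 C): agonist mode is the 180 s kinetic read after compound; potentiator mode is the following 180 s read after dopamine at EC20.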

[6] = biological target: D(1A) dopamine receptor (Homo sapiens) (UniProt P21728); experiment: HTS Assay for Allosteric Agonists of the Human D1 Dopamine Receptor: Primary Screen for Potentiators (AID 488982); settings: HEK293 T-REx D1 inducible cells, calcium flux, kinetic fluorescence; series mostly up to 8.37 µM
Method in brief: as §1

[7] = biological target: D(1A) dopamine receptor (Homo sapiens) (UniProt P21728); experiment: HTS Assay for Allosteric Agonists of the Human D1 Dopamine Receptor: Primary Screen for Antagonists (AID 488983); settings: D1 receptor cell assay, antagonist mode, qHTS titration; series mostly up to 41.8 µM;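 note: calcium flux response to an EC80 dopamine challenge measured with no-wash dye; nearly all actives have a fitted effect of over 65% in size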
Method in brief: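 Tetracycline-induced HEK293 T-REx cells expressing force-coupled D1 were plated overnight at 30 C, dye-loaded for calcium, and read kinetically. Compounds were pinned in, then an EC80 dopamine challenge followed after 180 s to reveal antagonism.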

[8] = biological target: Transient receptor potential cation channel subfamily V member 1 (Homo sapiens) (UniProt Q8NER1); experiment: HTS Assay for Compounds that Act as Enhancers of the Vanilloid Receptor 1 (AID 488979); settings: TRPV1-expressing cells, enhancer of channel activity, stimulated with capsaicin at EC20; series mostly up to 41.7 µM
Method in brief: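 Calcium influx kinetics via Fluo-8 (480/520 nm) in TRPV1-expressing cells, 2000/well cultured overnight at 35.5C. Compound-alone read 3 min (agonist phase), followed by EC20 capsaicin challenge for 2 min (enhancer phase).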

[9] = biological target: Thyrotropin receptor (Homo sapiens) (UniProt P16473); experiment: qHTS Assay for Antagonists of the Thyroid Stimulating Hormone Receptor (AID 488980); settings: TSHR-expressing cells, cAMP antagonist read-out; series mostly up to 57.5 µM
Method in brief: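 TSHR-transfected HEK293 cells (2000/well) in HEPES-buffered HBSS with 70 uM RO 20-1724 were stimulated with 4 nM TSH (EC80, final) in the presence of compound. cAMP was measured by HTRF competition after lysis and 30 min at RT.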

M-phase phosphoprotein 8 (Homo sapiens), sequence (Q99549 whole entry, looked up): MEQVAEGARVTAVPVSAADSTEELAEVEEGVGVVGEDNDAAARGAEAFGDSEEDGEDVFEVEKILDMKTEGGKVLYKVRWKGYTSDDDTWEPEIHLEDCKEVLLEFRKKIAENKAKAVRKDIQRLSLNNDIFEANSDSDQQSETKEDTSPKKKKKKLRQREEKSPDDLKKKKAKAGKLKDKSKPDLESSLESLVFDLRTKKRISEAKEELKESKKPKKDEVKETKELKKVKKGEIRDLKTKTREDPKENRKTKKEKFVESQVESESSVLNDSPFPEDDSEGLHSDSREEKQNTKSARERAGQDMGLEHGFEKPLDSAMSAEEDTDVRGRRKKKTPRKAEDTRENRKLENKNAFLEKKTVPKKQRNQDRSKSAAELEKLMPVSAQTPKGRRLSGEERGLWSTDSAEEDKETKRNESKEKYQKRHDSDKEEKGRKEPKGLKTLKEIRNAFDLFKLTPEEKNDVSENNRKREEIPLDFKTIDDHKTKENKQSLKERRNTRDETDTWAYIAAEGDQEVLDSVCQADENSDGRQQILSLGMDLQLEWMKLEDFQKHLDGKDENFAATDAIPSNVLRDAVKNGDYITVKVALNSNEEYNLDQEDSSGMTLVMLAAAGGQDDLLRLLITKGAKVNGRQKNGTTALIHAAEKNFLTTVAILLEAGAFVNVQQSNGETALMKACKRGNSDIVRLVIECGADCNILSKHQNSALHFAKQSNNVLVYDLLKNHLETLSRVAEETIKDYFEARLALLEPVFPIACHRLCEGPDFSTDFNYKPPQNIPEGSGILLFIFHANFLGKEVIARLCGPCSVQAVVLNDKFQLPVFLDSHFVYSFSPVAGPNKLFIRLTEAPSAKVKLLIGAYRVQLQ
ATP-dependent 6-phosphofructokinase (Trypanosoma brucei brucei), sequence (O15648 whole entry, looked up): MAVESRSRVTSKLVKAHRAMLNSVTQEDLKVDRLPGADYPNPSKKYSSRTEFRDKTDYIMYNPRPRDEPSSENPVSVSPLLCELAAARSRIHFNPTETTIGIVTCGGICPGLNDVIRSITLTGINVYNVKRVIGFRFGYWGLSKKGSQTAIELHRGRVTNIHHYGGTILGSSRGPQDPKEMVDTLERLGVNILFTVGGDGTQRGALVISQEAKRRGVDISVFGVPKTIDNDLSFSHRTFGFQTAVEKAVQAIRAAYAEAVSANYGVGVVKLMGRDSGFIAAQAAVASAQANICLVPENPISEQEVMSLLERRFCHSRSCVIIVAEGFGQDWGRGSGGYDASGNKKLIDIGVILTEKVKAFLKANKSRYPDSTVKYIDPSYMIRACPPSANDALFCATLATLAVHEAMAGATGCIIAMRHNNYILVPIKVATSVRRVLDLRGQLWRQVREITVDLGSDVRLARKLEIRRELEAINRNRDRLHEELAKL
D(1A) dopamine receptor (Homo sapiens), sequence (P21728 whole entry, looked up): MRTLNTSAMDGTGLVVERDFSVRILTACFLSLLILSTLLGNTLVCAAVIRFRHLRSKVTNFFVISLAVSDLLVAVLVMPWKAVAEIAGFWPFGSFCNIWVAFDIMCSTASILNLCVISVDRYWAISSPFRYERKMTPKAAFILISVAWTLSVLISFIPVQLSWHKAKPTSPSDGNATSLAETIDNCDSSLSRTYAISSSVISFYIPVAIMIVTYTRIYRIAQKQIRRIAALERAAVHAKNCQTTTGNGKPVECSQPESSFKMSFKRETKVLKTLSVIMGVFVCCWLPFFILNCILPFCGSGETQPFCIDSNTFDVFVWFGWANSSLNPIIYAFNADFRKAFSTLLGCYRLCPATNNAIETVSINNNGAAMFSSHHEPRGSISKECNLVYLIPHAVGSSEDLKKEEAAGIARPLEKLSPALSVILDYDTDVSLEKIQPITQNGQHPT
Chromobox protein homolog 1 (Homo sapiens), sequence (P83916 whole entry, looked up): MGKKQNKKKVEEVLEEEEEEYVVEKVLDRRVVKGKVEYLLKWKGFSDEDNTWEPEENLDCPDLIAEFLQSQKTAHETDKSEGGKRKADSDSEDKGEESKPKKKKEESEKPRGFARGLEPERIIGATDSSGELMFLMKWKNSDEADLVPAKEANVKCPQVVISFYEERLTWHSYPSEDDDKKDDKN
Methanococcus maripaludis chaperonin (MmCpn), sequence (Q6LX38 1-543): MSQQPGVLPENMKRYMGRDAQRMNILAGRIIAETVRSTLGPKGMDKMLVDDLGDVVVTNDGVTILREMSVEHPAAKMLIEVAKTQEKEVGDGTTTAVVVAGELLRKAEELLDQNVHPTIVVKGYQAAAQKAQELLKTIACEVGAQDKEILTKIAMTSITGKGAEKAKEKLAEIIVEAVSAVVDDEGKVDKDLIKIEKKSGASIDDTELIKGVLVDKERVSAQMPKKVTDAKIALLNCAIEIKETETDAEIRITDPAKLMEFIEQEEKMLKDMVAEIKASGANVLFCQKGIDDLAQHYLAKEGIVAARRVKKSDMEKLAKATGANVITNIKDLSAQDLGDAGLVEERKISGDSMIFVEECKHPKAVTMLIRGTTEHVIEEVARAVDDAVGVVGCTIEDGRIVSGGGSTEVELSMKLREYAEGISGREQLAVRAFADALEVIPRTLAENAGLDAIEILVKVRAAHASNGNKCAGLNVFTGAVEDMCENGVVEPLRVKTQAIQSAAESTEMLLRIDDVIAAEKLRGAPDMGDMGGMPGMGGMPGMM
Transient receptor potential cation channel subfamily V member 1 (Homo sapiens), sequence (Q8NER1 whole entry, looked up): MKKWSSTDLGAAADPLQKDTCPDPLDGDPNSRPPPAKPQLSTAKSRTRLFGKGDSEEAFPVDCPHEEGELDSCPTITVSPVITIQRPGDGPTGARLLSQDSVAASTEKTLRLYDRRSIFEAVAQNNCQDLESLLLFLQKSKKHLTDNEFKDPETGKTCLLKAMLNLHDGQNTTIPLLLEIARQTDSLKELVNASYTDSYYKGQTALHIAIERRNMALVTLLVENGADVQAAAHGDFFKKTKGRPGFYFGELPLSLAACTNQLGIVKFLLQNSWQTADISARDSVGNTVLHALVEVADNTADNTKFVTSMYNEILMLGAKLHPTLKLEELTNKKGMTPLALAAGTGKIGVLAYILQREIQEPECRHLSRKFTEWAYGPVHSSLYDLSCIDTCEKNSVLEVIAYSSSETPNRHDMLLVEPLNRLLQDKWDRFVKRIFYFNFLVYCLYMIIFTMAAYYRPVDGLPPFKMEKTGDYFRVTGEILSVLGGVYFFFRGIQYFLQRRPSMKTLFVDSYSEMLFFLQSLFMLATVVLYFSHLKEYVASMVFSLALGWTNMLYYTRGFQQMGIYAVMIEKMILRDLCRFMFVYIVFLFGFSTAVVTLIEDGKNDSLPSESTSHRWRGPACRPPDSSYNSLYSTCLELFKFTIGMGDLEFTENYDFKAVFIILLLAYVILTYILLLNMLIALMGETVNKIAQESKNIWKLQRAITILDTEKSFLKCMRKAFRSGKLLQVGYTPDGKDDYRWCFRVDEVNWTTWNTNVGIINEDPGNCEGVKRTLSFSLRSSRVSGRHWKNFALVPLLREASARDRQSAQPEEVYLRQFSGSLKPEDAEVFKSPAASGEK
Thyrotropin receptor (Homo sapiens), sequence (P16473 whole entry, looked up): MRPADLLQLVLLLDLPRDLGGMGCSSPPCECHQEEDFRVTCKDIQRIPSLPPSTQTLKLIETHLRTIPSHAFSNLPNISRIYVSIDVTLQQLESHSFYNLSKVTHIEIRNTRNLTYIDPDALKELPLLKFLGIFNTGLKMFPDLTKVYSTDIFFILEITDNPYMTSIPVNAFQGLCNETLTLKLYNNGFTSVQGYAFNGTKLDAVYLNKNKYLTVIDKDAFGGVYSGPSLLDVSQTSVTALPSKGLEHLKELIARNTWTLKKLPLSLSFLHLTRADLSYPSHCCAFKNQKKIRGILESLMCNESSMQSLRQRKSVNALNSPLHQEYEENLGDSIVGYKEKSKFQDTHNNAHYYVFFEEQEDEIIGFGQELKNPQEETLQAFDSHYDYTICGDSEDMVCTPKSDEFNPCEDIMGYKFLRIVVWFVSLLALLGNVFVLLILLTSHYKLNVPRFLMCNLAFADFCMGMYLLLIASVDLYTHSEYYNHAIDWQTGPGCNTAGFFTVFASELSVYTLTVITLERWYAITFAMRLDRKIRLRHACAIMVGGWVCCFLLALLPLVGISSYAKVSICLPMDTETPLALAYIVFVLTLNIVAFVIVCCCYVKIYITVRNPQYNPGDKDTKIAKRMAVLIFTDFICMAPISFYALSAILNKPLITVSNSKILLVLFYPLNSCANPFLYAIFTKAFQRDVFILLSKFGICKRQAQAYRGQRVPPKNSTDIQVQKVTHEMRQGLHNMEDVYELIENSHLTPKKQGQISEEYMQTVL

O=C(NCCc1c[nH]c2ccccc12)c1cccnc1
Potency [1]: inactive

Oc1ccccc1C=NCc1ccccc1
Potency [1]: inactive

COc1cc([C@H]2Oc3cc([C@H]4Oc5cc(O)cc(O)c5C(=O)[C@@H]4O)ccc3O[C@@H]2CO)ccc1O
Potency [1]: inactive

CCOC(=O)[C@H](CCc1ccccc1)N[C@@H](C)C(=O)N1[C@H](C(=O)O)C[C@H]2CCCC[C@@H]21
Potency [2]: inactive | outcome [3]: inactive | outcome [4]: inactive | outcome [5]: inactive | outcome [6]: inactive | outcome [7]: inactive

O=C(Nc1ccc([N+](=O)[O-])cc1)Nc1ccc([N+](=O)[O-])cc1
Potency [1]: inactive

NC(=O)C1(N2CCCCC2)CCN(CCCC(=O)c2ccc(F)cc2)CC1
Potency [1]: inactive

CC(=O)Nc1ccc(CC(=O)O)cc1
Potency [1]: inactive

CCCCNC(=O)NS(=O)(=O)c1ccc(N)cc1
Potency [1]: inactive

CCCCN=C(N)N=C(N)N
Potency [1]: inactive

C=CCN1CCc2nc(N)sc2CC1
Potency [1]: inactive

CC1CCc2c(N3CCC(O)CC3)c(F)cc3c(=O)c(C(=O)O)cn1c23 (stereo unspecified)
Potency [1]: inactive

O=C(O)P(=O)(O)O
Potency [1]: inactive

O=C(Nc1cccc(C2=NCCN2)c1)Nc1cccc(C2=NCCN2)c1
Potency [1]: inactive

CC(=O)Nc1ccc(OCC(O)CNC(C)C)cc1 (stereo unspecified)
Potency [1]: inactive

CNCCc1ccccn1
Potency [1]: inactive

CN1CCN(c2c(F)cc3c(=O)c(C(=O)O)cn4c3c2SCC4)CC1
Potency [1]: inactive

CN1CCC(OC(c2ccccc2)c2ccccc2)CC1
Potency [1]: inactive

NC(N)=NCc1cccc(I)c1
Potency [2]: inactive | outcome [3]: inactive | outcome [4]: inactive | outcome [8]: inactive | outcome [9]: inactive | outcome [5]: inactive | outcome [6]: inactive | outcome [7]: inactive | Potency [1]: inactive
